HT1080 IDH1KD tx – toxicity to HT-1080 IDH1 knockdown cells (counter line) | Potency, µM (doses to about 46.1 µM), for the others: top-dose activity, negative = toxicity, most hits filed as cytotoxic | HT-1080 IDH1 knockdown viability, ATP luminescence, 48 h | actives 2% (n = 360,000) | AID 686971;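 further: potency means the concentration at half of the fitted maximal effect; 0% = DMSO wells and -100% = cell-free medium wells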
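In this qHTS, HT-1080 cells depleted of IDH1 are exposed for 48 h at 37 °C to compound titrations. Toxicity is scored from CellTiter-Glo luminescence, with DMSO as full viability and medium alone as none.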
HT1080-NT tox – kills 2HG-producing HT-1080-NT fibrosarcoma cells. HT-1080-NT fibrosarcoma viability, CellTiter-Glo ATP luminescence, 48 h. Potency, µM (top dose mostly 46.1 µM), without a hit: top-dose activity, negative = less viability, actives largely listed as cytotoxic. actives 1.6% (n = 360,000). AID 686970;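 further: NT is the 2HG producing partner of a matched IDH1 knockdown line; potency means the concentration at half of the fitted maximal effect; 0% = DMSO-treated cells and -100% = media-only wells without cells; nearly all actives have a fitted effect of over 55% in size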
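750 cells/well, RPMI + 5% FBS; 2 h settle, compound pin-transfer, 48 h at 37 degrees C. CellTiter-Glo 10 min RT, luminescence. Normalized to DMSO and media-only wells.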
TDP1 cell CPT – DT40-hTDP1 cell growth loss with CPT; Potency, µM (series often up to 46.2 µM), without a hit: top-dose activity change, negative = growth inhibition, actives largely listed as inhibitors; chicken DT40 Tdp1-/-;hTDP1 cells + 20 nM CPT, ATP luminescence, 48 h; actives 12% (n = 420,000); further: potency means the concentration at half of the fitted maximal effect; nearly all actives have a fitted effect of over 55% in size
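Chicken DT40 Tdp1-/- cells complemented with human TDP1, 400 cells/well, exposed to compounds plus 20 nM camptothecin for at least 48 h at 37 C; viability read as ATP content by CellTiter-Glo luminescence.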
IL1B secr inh – blocks inflammasome-driven IL-1 beta release. THP-1 LPS/ATP IL-1B secretion, AlphaLISA, 16 h; active compounds read low. activity change, % at 57.5 µM. actives 4.7% (n = 360,000); in the data active means activity change below about -50%; inconclusive means mostly about -30% to -49%
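THP-1 cells pretreated 1 hr with compounds (up to 57.5 uM final), then stimulated with LPS (250 ng/mL final) plus ATP (1.25 mM final); secreted IL-1B measured by AlphaLISA after 16 hr, decreased signal indicating inhibition.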
DT40 TDP1 no CPT – qHTS for Inhibitors of human tyrosyl-DNA phosphodiesterase 1 (TDP1): qHTS in cells in absence of CPT; DT40 Tdp1-/- hTDP1 cells, no CPT, ATP luminescence, 48 h; Potency, µM (highest dose often 46.2 µM), for inactives: top-dose activity change, negative = growth inhibition, hits mostly inhibitors; actives 15% (n = 420,000); further: potency means the concentration at half of the fitted maximal effect; nearly all actives have a fitted effect of over 55% in size
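Cells were dispensed at 400 per well, compounds added by pin tool, plates incubated ≥48 hr at 37 °C, then CellTiter-Glo added for 30 min at room temperature before luminescence reading. Line: DT40 Tdp1-/- complemented with hTDP1; camptothecin omitted.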
* marks the source's active call; other numbers are inactive results; ? = inconclusive; . = not tested or not shown; [ ] = dose if it differs, or a comment. Compounds with a hit are over-represented: about 19% of the library has one in this group of screens. Unless noted, the call rests on the fitted dose curve; in most records, active means well fitted curve in the direction sought with a large enough effect; inconclusive means small, poorly fitted or top-dose-only effect, or another doubt; inactive means no such curve, though single readings can be large; an effect the other way counts as inactive or inconclusive. Unless noted, on the % scale 0 is the no-effect control and ±100 the full control effect.

SMILES | HT1080 IDH1KD tx | HT1080-NT tox | TDP1 cell CPT | IL1B secr inh | DT40 TDP1 no CPT
Cc1ccc(C(=O)Nc2c(C(=O)NCc3ccc(Cl)cc3)sc3nc(C)cc(C)c23)cc1 | . | . | 9.2µM* | . | 13µM*
Fc1ccc(/C=N/N2CCN(Cc3ccccc3)CC2)cc1 | 14% | 23% | -26% | ? | ?
c1ccc(Cc2c(C3CCCCC3)nc3c4ccccc4ccn23)cc1 | 4% | -3% | ? | 26 | 12µM*
Cc1ccc(-c2nc3c4ccccc4ccn3c2CC2CCCCC2)cc1 | -8% | -2% | ? | 22 | -29%
O=C1NC[C@@H](CCCCN2C[C@H](Cc3ccc(O)cc3)N(CCc3ccc(O)cc3)C(=O)C2=O)N(Cc2ccccc2)C1=O | 10% | 22% | 1% | -3 | -29%
CCN1CCN(c2cc(C)c3cc(NC(=S)NCCCN4CCc5ccccc5C4)ccc3n2)CC1 | 21µM* | 21µM* | ? | -23 | 15µM*
Cc1ccc(CS(=O)(=O)c2ncc(Cl)c(C(=O)Nc3nc4ccc(C)cc4s3)n2)cc1 | . | . | 2.9µM* | . | 3.7µM*
Cc1cc(C(=O)N2CCN(c3ccc(F)cc3)CC2)on1 | 6% | 10% | 0% | -7 | 9%
O=C(NNS(=O)(=O)c1ccc(F)c(Cl)c1)c1cccc(S(=O)(=O)N2CCOCC2)c1 | 8% | 1% | -1% | 14 | -12%
Fc1ccccc1COc1ccccc1/C=N/Nc1nc(N2CCCC2)nc(N2CCCC2)n1 | 15% | 0% | ? | 4 | 21µM*
Cc1ccc(-c2noc(CCC(=O)Nc3ccc(C)cn3)n2)cc1 | 0%[9.24 µM] | 12% | -28% | 43 | -28%
COc1ccc(N2CCN(CCNC(=O)CCCn3c(=O)[nH]c4cc(Cl)ccc4c3=O)CC2)cc1 | 10% | 6% | ? | -1 | ?
COc1ccc(CNCCc2ccc(Cl)cc2)cc1OCc1ccccc1 | ? | ? | 6.5µM* | -96* | 4.6µM*
CC1CCCN(CC(=O)Nc2ccc(S(=O)(=O)N3CCCCCC3)cc2)C1 (centres undefined) | ? | 22µM* | ? | -8 | ?
CCOc1ccccc1CNC(=O)c1ccc(CS(=O)Cc2cccc(Cl)c2)o1 (centres undefined) | . | . | ? | . | 21µM*
Cc1cc(C)n(CCC(=O)N/N=C/c2ccccc2O)n1 | -24% | -20% | 12µM* | 28 | 12µM*
CCOc1cc(/C=N/N2CCN(Cc3ccccc3)CC2)ccc1O | 1% | -1% | 16% | 21 | -3%
COc1cccc(N(CC(=O)NCc2ccco2)C(=O)CCC(=O)Nc2nccs2)c1 | 10% | 4% | 2% | -17 | -23%
CCCn1c(Cc2ccccc2)nnc1SC(C)C(=O)NC1CC1 (centres undefined) | 0% | 4% | 5% | 15 | 0%
Cc1ccc(N(CC(=O)N2CCN(c3ccc(F)cc3)CC2)S(=O)(=O)c2c(C)noc2C)cc1 | -22% | -24% | 15µM* | -16 | ?
Cc1cc(N/N=C/c2ccccc2[N+](=O)[O-])nc(-n2nc(C)cc2C)n1 | -28% | ? | 1.2µM* | -97* | 0.92µM*
CCc1ccccc1NC(=O)Cn1c(=O)n(-c2ccc(C)c(C)c2)c(=O)c2oc3ccccc3c21 | . | . | 15µM* | . | ?
C[C@H]1CCC[C@]2(O[C@H](CCO)C[C@@H](O)[C@@H]2O)O1 | -1% | 8% | -10% | 1 | 1%
CC(=O)Nc1c(C)ccc(S(N)(=O)=O)c1C | 21% | 11% | -19% | -4 | 12%
CCCC(CCC)=NNC(=O)c1ccccc1F | -4% | 1% | 13% | -8 | -5%
SMILES | HT1080 IDH1KD tx | HT1080-NT tox | TDP1 cell CPT | IL1B secr inh | DT40 TDP1 no CPT
Fc1ccccc1N1CCN(c2ncnc3[nH]ncc23)CC1 | -7% | 2% | 15µM* | -14 | ?
CCc1ccc(-n2c(=O)c3c4c(sc3n(CC(=O)NC(C)CC)c2=O)CCCC4)cc1 (centres undefined) | . | . | 0% | . | -18%
COc1ccccc1/C=C/C=N/n1c(-c2ccccc2)n[nH]c1=S | -3% | 1% | ? | 26 | 21µM*
CC1(c2nnc(-c3cccc(Cl)c3)o2)CC(c2cccc([N+](=O)[O-])c2)=NO1 (centres undefined) | -1% | -15% | -24% | -8 | ?
COc1ccc(-c2nc(CN3CCN(C(=O)c4ccco4)CC3)c(C)o2)c(OC)c1C | 13% | -3% | ? | -5 | 18µM*
CCOc1ccc(CN2CCc3nc(N4CCN(c5ncccn5)CC4)ncc3C2)cc1OC | . | . | 21µM* | . | ?
COc1ccccc1C(=O)OCCc1ccccc1 | 25% | 20% | 1% | -8 | -7%
Cn1nc([N+](=O)[O-])c(C(C#N)c2ccccn2)c(Cl)c1=O (centres undefined) | ? | -30% | 5.2µM* | -102* | 3.7µM*
CN(Cc1cc(Cl)cc(Cl)c1)CC(C(=O)c1ccccc1)c1ccccc1 (centres undefined) | ? | -22% | 6.5µM* | -79* | 7.3µM*
COc1cccc(/C=C(\C#N)C(=O)Nc2ccc(NC(C)=O)cc2)c1OC | . | . | 5% | . | 5%
CC1CN(C(=O)CCC(=O)NCc2cccs2)c2ccccc2O1 (centres undefined) | . | . | 2% | . | 4%
Cc1cc(O)cc2c1C1CCC3(C)C(=O)CCC3C1C=C2 (centres undefined) | ? | -4% | ? | ? | ?
C#CCNC(=O)C[C@@H]1C[C@@]2(C(=O)OC)CCCCC=C2N(Cc2ccc3c(c2)OCO3)C1=O | -3% | 1% | -2% | 11 | ?
COc1cc(C(=O)N/N=C(\c2ccccc2)c2ccccn2)cc(OC)c1OC | ? | ? | 2.6µM* | 49 | 2.6µM*
Cc1oc(-c2cccc(Cl)c2)nc1CN1CCCC(C(=O)NCc2ccc(Cl)cc2)C1 (centres undefined) | . | . | 8.2µM* | . | 7.3µM*
Cc1c(C#N)c(N=CN(C)C)c(C(=O)c2ccc(Br)cc2)n1-c1ccccc1 | -7% | 2% | -16% | -7 | -29%
CCOc1cc(C2c3c(oc4ccc(F)cc4c3=O)C(=O)N2Cc2ccc(C)cc2)ccc1O (centres undefined) | . | . | 1.3µM* | . | ?
N=c1ccn(Cc2cccc(F)c2)cc1 | -22% | ? | ? | 15 | 18µM*
Cc1ccc(CNC(=O)CCS(=O)(=O)c2ccc3c(c2)NC(=O)CS3)cc1 | 0% | 1% | -30% | 14 | 1%
